Our source for the survival values is PubChem BioAssay AID463173 (ICCB-Longwood Screening Facility, Harvard Medical School, 2010).

SMILES strings stand for the structures. Hit rate of the full screen: of about 52,000 compounds, about 4,300 (8.3%) were called active. The entries come from a sample that favours actives as a whole. A number with no mark means an inactive call. Rule as the data show it: active = survival mostly below about 52% (no sharp cut-off); inactive = mostly above about 56%.

The assay deals with DeltatarO mutant. In words: growth inhibition of S. aureus wild type versus tarO mutant, primary screen, teichoic acid synthesis inhibitors, RN4220, OD600 (AID 463173). Particulars: OD600, 18 h, active compounds read low, screened at 18.75 µg/mL (by protocol).
Consider `O=C(c1noc2c1CCCCC2)N1CCN(c2ccc(Cl)cc2)CC1`, for which the survival was 98%.

As to `CCOC(=O)c1sc2nc(C)n(CC(=O)Nc3cccc(Cl)c3)c(=O)c2c1C`, the survival was 71%. For `Clc1ccc(-c2noc(-c3cccnc3NCc3ccco3)n2)cc1` the value was 61%. For `CCOc1ccc(C(=O)CSc2nc3cc(C(=O)NC4CCCC4)ccc3c(=O)n2CC2CCCO2)cc1` (stereo unspecified) the value was 8% (active); for `Cc1ccc(C)c(N2CCN(S(=O)(=O)c3ccc(F)c(C(=O)Nc4ccc(Cl)cc4Cl)c3)CC2)c1`, 96%; for `CC(C)(C)c1ccc(C(=O)N2CCC(C(=O)O)CC2)cc1`, 68%. As for `CCN(CC)N=Nc1ccc(NC(C)=O)cc1`, the figure is 113%; as for `O=C(CSc1nc(=O)n(CCN2CCOCC2)c2c1CCC2)Nc1ccc(F)cc1F`, 124%. Turning to `CCCC(=O)N1CC(=O)Nc2ccc(Cl)cc2C1c1ccccc1` (stereo unspecified), the survival was 69%.

`COc1ccccc1NC(=O)CN1C(=O)CC(c2ccc(C)c(C)c2)=Nc2ccccc21`: the survival was 84%. Turning to `COc1cccc(NC(=O)CCN2C(=O)c3ccccc3Sc3ncccc32)c1`, the survival is 102%.

As to `O=C(NC1CCCCC1)NC1CCN(Cc2nnnn2Cc2ccc3c(c2)OCO3)CC1`, the survival is 88%. Regarding `COc1cccc(Cn2c(=O)n(CC3CCC(C(=O)N4CCOCC4)CC3)c(=O)c3sccc32)c1` (stereo unspecified), the survival was 124%. For `CCOC(=O)c1ccccc1NC(=O)CN1C(=O)CC(c2ccccc2)Sc2ccccc21` (stereo unspecified) the value was 92%. For `CCCCN(C)c1ncnc2c1cnn2-c1cccc(Cl)c1` the value was 101%.

Turning to `CCn1c2ccccc2c2cc(CN3CCN(Cc4ccc(Br)cc4)CC3)ccc21`, the survival was -1% (active).

With `COc1ccc(-c2nc3sc(CCNC(=O)c4ccc(Br)o4)c(C)n3n2)cc1`, the survival is 92%.

As for `Cc1ccc(-c2ccc(=O)n(CC(=O)Nc3ccc(F)c(Cl)c3)n2)cc1C`, the survival was 82%. As for `COc1cc(Cn2c(=O)oc3ccc(C)cc32)ccc1OCCC(C)C`, the figure is -1% (active); as for `CCc1ccc2oc(C(=O)NCC(c3ccc(OC)cc3)N3CCCCC3)c(C)c2c1` (stereo unspecified), 81%; as for `Cc1cccc(N2CCN(Cc3nnc(-c4ccccc4C)o3)CC2C)c1` (stereo unspecified), 33% (active).

Take `CC1(NS(=O)(=O)c2ccccc2)CCS(=O)(=O)C1` (stereo unspecified): the survival was 98%. Regarding `COC(=O)c1sc2cccc(F)c2c1S(=O)(=O)NCc1ccc(F)cc1`, the survival was 103%. For `COc1ccc(C(C)=O)cc1CSc1nc(NCc2ccccc2)c2ccccc2n1` the value was 89%.

As to `CCc1cccc(NC(=O)C(Cc2ccccc2)n2cccc2)c1` (stereo unspecified), the survival is 18% (active). For `O=C(NCc1ccccc1)c1cc2sccc2n1Cc1ccc(F)cc1` the value was 88%. As for `CC(C)CCNC(=O)[C@@H](c1ccccc1)N1Cc2ccccc2C1=O`, the figure is 12% (active); as for `COc1ccc(N2CCN(c3nc(-c4ccccc4F)nc4ccccc34)CC2)cc1`, 88%.

For the compound `COc1ccc(-c2cc(NCc3ccc(F)cc3)n3cnnc3n2)cc1`, the survival is 61%. For `COCCCNC(=O)c1ccc2nc(Cc3ccc(OC)cc3)oc2c1` the value was 69%; for `CCN(Cc1ccccc1)S(=O)(=O)c1ccc(F)c(C(=O)Nc2cc(C(F)(F)F)ccc2Cl)c1`, 17% (active); for `CCc1ccc(-c2nc(CSCC(=O)NCc3ccccc3OC)c(C)o2)cc1`, 62%. For the compound `COc1ccc(N2CCN(c3nc4ccc(C)cc4n4nnnc34)CC2)cc1`, the survival was -5% (active). For `Cc1ccc(C2CCN(C(=O)c3cnn(-c4ccc(C)c(C)c4)c3C3CCN(C(=O)OC(C)(C)C)CC3)C2)cc1` (stereo unspecified) the value was 90%. For `O=C(Nc1ccc(C(F)(F)F)cc1)C1CCC(CNS(=O)(=O)c2cccc3nsnc23)CC1` (stereo unspecified) the value was 49%; for `CCN(CC)CCC(=O)c1ccc(OC(C)C)cc1`, 92%. For `N#Cc1nc2c(nc1C#N)-c1ccccc1C2=O` the value was 19% (active); for `COc1ccc(CCN2C(=O)NC(NC(=O)c3ccccc3OC)(C(F)(F)F)C2=O)cc1OC` (stereo unspecified), 77%. Regarding `O=C(c1ccc2c(c1)N(Cc1ccc(Cl)cc1)C(=O)c1ccccc1S2(=O)=O)N1CCN(Cc2ccccc2)CC1`, the survival was 78%. For `COc1ccc(-c2cc(C(=O)Oc3ccccc3)c3cc(C)ccc3n2)cc1` the value was 9% (active). As for `CCCCNC(=O)C1CCN(c2nc(OC)nc(OC)n2)CC1`, the figure is 83%; as for `Cc1ccc(NCc2nnc(SCC(=O)N(Cc3ccccc3)C(C)(C)C)o2)c(C)c1`, 94%; as for `Cc1ccc(NC(=O)CSc2nccn2Cc2ccco2)cc1Cl`, 87%. Take `COc1ccc(N(C(=O)c2ccc(OC)c(OC)c2)S(=O)(=O)c2ccc(Cl)cc2)cc1`: the survival was 80%. As for `Cc1cccc(C(=O)NC2=NC(c3ccc(Cl)cc3)CC(=O)N2)c1` (stereo unspecified), the figure is 88%; as for `CCCNC(=O)c1c(NC(=O)c2ccc(C)cc2)sc2c1CCCCC2`, 65%. On to `COc1ccc(C(=O)Nc2cc(-c3nc4ccccc4s3)ccc2OC)cc1`, for which the survival is 19% (active).

For `COc1ccc(CNc2ncnc3c2c(-c2ccccc2)cn3-c2cccc(C)c2)cc1`, the survival was 67%. As for `COCCNC(=O)C(=O)NCC(c1cccnc1)N1CCN(c2ccccc2F)CC1` (stereo unspecified), the figure is 70%; as for `Cc1ccc(C2Nc3ccccc3-n3c(-c4ccccc4)c4c(=O)n(C)c(=O)n(C)c4c32)o1` (stereo unspecified), 59%; as for `COC(=O)CCN(C(=O)c1c(C)oc2ncnc(N3CCOCC3)c12)c1ccccc1`, 8% (active).

In the case of `COc1cc(C(=O)Nc2sc3c(c2C(N)=O)CCC(C)C3)cc(OC)c1OC` (stereo unspecified), the survival is 53%.

For the compound `Cc1cc(=O)n2c(C(=O)Nc3ccc(F)c(Cl)c3)c(C(=O)Nc3cccc(C)c3C)sc2n1`, the survival is 65%. For `COc1ccc(CNC(=O)C2CCC(CNS(=O)(=O)c3ccc4c(c3)CCCC(=O)N4)CC2)cc1` (stereo unspecified) the value was 87%. For `Cc1cc(C)cc(OCc2ccc(C(=O)Nc3ccccc3F)o2)c1` the value was 45%; for `COc1cccc(C(=O)Nc2ccccc2C(=O)OCc2cc(=O)n3c4c(sc3n2)CCCC4)c1`, 57%.
